# Screens from PubChem BioAssay.
# Only some compounds are listed: those with a hit (about 22% of all), similar ones and a draw of the others.
# CYP2C19 inhib – inhibitors of human CYP2C19. P33261. CYP2C19 Supersomes, luciferin-H EGE luminescence, 30 min. inhibition, % at 5 µM. 21% of 96,000 active;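 active means CYP2C19 inhibition above a set limit at 5 µM in the primary screen, cut at about 50% in these data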;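 further: plate controls were negative control wells for no effect and 2.5 mM tranylcypromine positive control for full effect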
# Target sequence (P33261 whole entry, looked up): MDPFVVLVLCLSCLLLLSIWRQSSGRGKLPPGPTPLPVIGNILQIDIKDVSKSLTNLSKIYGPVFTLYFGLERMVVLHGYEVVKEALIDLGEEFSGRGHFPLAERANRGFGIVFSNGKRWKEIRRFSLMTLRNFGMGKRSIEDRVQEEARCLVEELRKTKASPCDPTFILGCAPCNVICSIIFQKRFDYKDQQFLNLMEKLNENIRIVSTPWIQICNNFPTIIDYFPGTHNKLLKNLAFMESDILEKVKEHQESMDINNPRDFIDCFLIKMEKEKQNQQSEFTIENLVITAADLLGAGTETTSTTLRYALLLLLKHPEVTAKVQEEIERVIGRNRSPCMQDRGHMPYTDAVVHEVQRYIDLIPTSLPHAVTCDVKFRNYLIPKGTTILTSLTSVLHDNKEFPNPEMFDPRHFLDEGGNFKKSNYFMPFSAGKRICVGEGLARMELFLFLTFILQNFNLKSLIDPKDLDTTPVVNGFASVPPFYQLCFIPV
# cytoskel mod – alters cytoskeleton assembly in HUVEC cells; inhibition, % at 2 µM; 0.18% of 91,000 active; HUVEC TNFa F-actin phalloidin imaging, high content; AID 836;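 active means inhibition above the batch mean plus 3 SD and confirmed as a hit by visual image inspection, cut at about 30% in these data, passing the limit was not always enough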
# CYP2C19 act – activators of human cytochrome P450 2C19 | 96,000 tested, under 10 active | recombinant CYP2C19, luciferin-H EGE luminescence; hits give high values; 0 = fully inhibited enzyme, 1 = untreated enzyme | activation factor at 5 µM | P33261;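 active means activation factor of at least 2 at 5 µM in the primary screen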;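 further: 0 = wells with 2.5 mM tranylcypromine and 1 = vehicle-only wells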
# CYP2C9 inh – inhibitors of human CYP2C9. P11712. CYP2C9 Supersomes, luciferin-H conversion, luminescence. inhibition, % at 5 µM. 20% of 96,000 active;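 active means blocking of liver enzyme CYP2C9 beyond about 50% at 5 µM, limit read from the data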
# E-sel TNF inh – blocks E-selectin expression induced by TNF alpha; HUVEC TNFa-induced E-selectin immunofluorescence, high content; inhibition, % at 2 µM; 0.71% of 120,000 active;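 active means inhibition above the batch mean plus 3 SD, and confirmed as a hit on visual image review, cut at about 43% in these data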;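 further: 0% = TNF-stimulated DMSO wells and 100% = unstimulated control wells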
# CYP2C9 activ – CYP2C9 (human) activation. P11712. recombinant CYP2C9, luciferin-H conversion, luminescence; hits give high values; factor 1 = untreated enzyme, 0 = blocked. activation factor at 5 µM. 1.4% of 96,000 active;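 active means activation factor of 2 or more for CYP2C9 at a 5 µM dose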;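 further: 0 = sulfaphenazole-blocked wells and 1 = vehicle-only wells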
# * marks the source's active call; other numbers are inactive results; / = no result shown.
SMILES,CYP2C19 inhib,cytoskel mod,CYP2C19 act,CYP2C9 inh,E-sel TNF inh,CYP2C9 activ
COc1ccc(OC)c(NC(=O)c2c(NC(=O)CNCc3ccco3)sc3c2CCC3)c1,34,10,0.7,65*,6,0.4
COc1ccccc1-c1nnc(SCC(=O)NCc2c(C)c(Cl)cc(C(C)C)c2O)o1,36,-28,0.6,-201,-38,3*
Cc1nc(CS(=O)(=O)c2ccc(Cl)cc2)cc(N2CCOCC2)n1,80*,48,0.2,53*,1,0.5
COc1ccc(CNC(=O)c2cc(-c3cccs3)on2)cc1,29,0,0.7,47,/,0.5
O=C1c2cccnc2C(O)N1Cc1ccco1 (stereo not given),-23,-1,1.2,-10,/,1.1
COc1ccc(N=C(N)SCc2ccccn2)cc1,/,/,/,/,4,/
COc1cc(CNCCCO)ccc1OCC(=O)NC(C)(C)C,/,/,/,/,14,/
O=S(=O)(Nc1cccc2ccccc12)N1CCCC1,68*,2,0.3,10,-35,0.9
CC1(CCc2ccc3c(c2)OCO3)NC(=O)c2ccccc2N1 (stereo not given),/,8,/,/,-19,/
O=C1COc2ccc(C(=O)CSc3nnc(Cc4cccs4)n3-c3ccc(Cl)cc3)cc2N1,17,6,0.8,29,/,0.7
CCSc1nc2ccccc2n1CC(=O)N1CCOCC1,/,/,/,/,18,/
CCN=C1SC(CC(=O)Nc2ccccc2OCC)C(=O)N1CC (stereo not given),76*,-10,0.2,-36,6,1.4
Cc1ccc(NC(=O)CC(=O)NCCN2CCOCC2)cc1,-15,-8,1.1,-15,8,1.2
CC(=O)n1cc(-c2ccncc2)c2ccccc21,80*,/,0.2,79*,-19,0.2
CCCCn1c(SCc2ccc(C(=O)OC)o2)nc2cc(S(N)(=O)=O)ccc21,23,18,0.8,4,/,1
CC(OC(=O)Cn1c(C(F)(F)F)nc2ccccc21)C(=O)N1CCCc2ccccc21 (stereo not given),17,-10,0.8,52*,2,0.5
CCOC(=O)C1Cc2c([nH]c3ccccc23)CN1 (stereo not given),56*,10,0.4,3,3,1
CCN(c1ccccc1)S(=O)(=O)c1ccc(C(=O)Nc2nnc(C3CC3)o2)cc1,/,/,/,/,3,/
O=c1[nH]n(Cc2ccccc2)c(=O)c2ccccc12,72*,-23,0.3,41,17,0.6
C=C(C)Cn1c(SCCCO)nc2c1c(=O)[nH]c(=O)n2C,-20,-2,1.2,-33,-7,1.3
Cc1ccc(C)c(NC(=O)CS(=O)(=O)c2c[nH]c3ccccc23)c1,70*,15,0.3,-212,/,3.1*
CS(=O)(=O)N(CC(=O)NCc1ccc2c(c1)OCO2)Cc1ccccc1,62*,-4,0.4,34,-10,0.7
Cn1cnnc1SCC(=O)Nc1nc(-c2ccccc2)cs1,/,/,/,/,-14,/
CCOC(=O)CN(C(=O)CSc1nnc(-c2ccc(OC)c(OC)c2)o1)c1ccc(F)cc1,13,-10,0.9,38,0,0.6
O=C(COc1ccc2ccccc2c1)Nc1ccc(S(=O)(=O)N2CCCCCC2)cc1,/,4,/,/,-24,/
SMILES,CYP2C19 inhib,cytoskel mod,CYP2C19 act,CYP2C9 inh,E-sel TNF inh,CYP2C9 activ
O=C(Nc1cccnc1)Nc1ccc2c(c1)OCO2,14,12,0.9,-44,14,1.4
Cc1nc2cc(-c3ccccc3)nn2c(C)c1CCC(=O)N1CCN(c2ccccn2)CC1,28,3,0.7,44,-10,0.6
Cc1csc(=Nc2c(C)n(C)n(-c3ccccc3)c2=O)n1Cc1ccccc1,82*,-19,0.2,42,/,0.6
O=C(c1cccs1)c1no[n+]([O-])c1C(=O)c1cccs1,43,-13,0.6,37,2,0.6
O=c1nc2sc3ccccc3n2c(=O)n1-c1cccc(Cl)c1,68*,7,0.3,28,20,0.7
CC(C)C1(C)C(=O)N=C2c3ccccc3C(=O)N21 (stereo not given),33,18,0.7,2,-2,1
Clc1ccc(CNc2ccc3nnc(-c4ccccc4)n3n2)cc1,/,/,/,/,76*,/
O=C1CN(C(=O)CCCc2c[nH]c3ccccc23)c2ccccc2N1,50*,-9,0.5,7,9,0.9
CCn1c(SCC(=O)Nc2ccccc2C(=O)OC)nnc1-c1ccoc1C,94*,32,0.1,20,-23,0.8
CCCSc1nnc(NC(=O)c2sc3nc(-c4cccs4)ccc3c2N)s1,36,-16,0.6,53*,/,0.5
Cc1ccc(-c2ccc(/C=N/NC(=S)Nc3ccccc3)o2)cc1[N+](=O)[O-],65*,5,0.3,53*,-7,0.5
N#C/C(=C/c1ccc(N2CCCCC2)o1)c1cccc(F)c1,15,/,0.8,25,0,0.8
CCOc1ccc2nc(SCC(=O)Nc3ccc4c(c3)OCO4)sc2c1,/,/,/,/,-1,/
CCOC(=O)c1c(C)[nH]c(C)c1C(=O)CN1C(=O)NC2(CCC(C)CC2)C1=O (stereo not given),50,-7,0.5,-39,-8,1.4
COC(=O)CSc1nc(NC(C)C)nc(N2CCOCC2)n1,50*,4,0.5,24,-35,0.8
Cn1c(=O)c2ncn(CC(=O)NCCOc3ccc(C(C)(C)C)cc3)c2n(C)c1=O,-13,-2,1.1,-11,-20,1.1
CC(=O)C(Sc1ccc2nnc(-c3ccc(F)cc3)n2n1)C(C)=O,13,-11,0.9,70*,3,0.3
COc1cccc(Oc2ccc(N)cn2)c1,19,-2,0.8,-6,-16,1.1
Cc1nc2ccc(NC(=O)Cc3cccs3)cc2s1,59*,/,0.4,65*,8,0.3
O=c1c2ccccc2nnn1CSc1nnc(-c2cccc(S(=O)(=O)N3CCCCC3)c2)o1,75*,-3,0.3,81*,13,0.2
COC(=O)C1=C(C)N(C)C(C)=C(C(=O)OC)C1c1ccncc1,78*,11,0.2,79*,-2,0.2
Cn1c2c(c(=O)n(C)c1=O)C(C(F)(F)F)(C(F)(F)F)N=C(c1ccc(Cl)cc1)N2,14,-6,0.9,89*,-1,0.1
COc1cccc(OC)c1-c1nn2c(-c3cc(-c4ccccc4)n[nH]3)nnc2s1,56*,-44,0.4,57*,34,0.4
CC(C)Cn1cc(C(=O)N2CCN(c3ccccn3)CC2)c2c3ccccc3n(C)c2c1=O,32,-29,0.7,78*,-45,0.2
